Rows were chosen to be rich in hits. Some 6.1% of all compounds tested hit in one or more screens of this group.
D3 ag: qHTS of D3 Dopamine Receptor Agonist: qHTS; D(3) dopamine receptor (Homo sapiens), P35462; D3R DiscoveRx beta-arrestin cells, luminescence, 90 min; max activation, %; 0.58% of 410,000 active; in the data active = max activation above about 30%; also: 0% is about no effect
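Cells at 1500/well, incubated overnight, then treated with pinned compounds (dopamine as control) for 90 min at 37 degrees C. DiscoveRx reagent added for 30 - 60 minutes at room temperature; luminescence read.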
D1 antagonist: Antagonist of Human D 1 Dopamine Receptor: qHTS | HEK293 TREx D1 cells, calcium flux, dopamine EC80; active compounds read low | activity change, negative = inhibition, % at 10 µM | AID 504652, 2011 | 3.2% of 360,000 active; in the data active = activity change below about -30%; also: % is scaled to controls: 0 for no effect and ±100 for the full control effect
Target sequence (P21728 whole entry, looked up): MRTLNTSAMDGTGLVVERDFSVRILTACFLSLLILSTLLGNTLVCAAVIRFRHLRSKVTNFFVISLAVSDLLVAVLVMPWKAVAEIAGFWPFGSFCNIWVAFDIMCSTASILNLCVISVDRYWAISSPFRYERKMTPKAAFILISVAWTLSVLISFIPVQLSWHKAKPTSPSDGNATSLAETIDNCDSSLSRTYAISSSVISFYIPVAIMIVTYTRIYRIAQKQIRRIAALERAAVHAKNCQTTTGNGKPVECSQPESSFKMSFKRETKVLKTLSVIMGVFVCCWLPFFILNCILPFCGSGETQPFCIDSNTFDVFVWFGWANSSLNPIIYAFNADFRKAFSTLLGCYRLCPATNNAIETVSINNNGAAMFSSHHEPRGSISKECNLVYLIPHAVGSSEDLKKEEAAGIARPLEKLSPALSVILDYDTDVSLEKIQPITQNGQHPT
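Tetracycline-induced HEK293 Trex D1 cells, force-coupled to calcium, dye-loaded; compounds added and read 180 s, then EC80 dopamine added and calcium flux tracked kinetically another 180 s.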
D1 agonist: Allosteric Agonists of the Human D1 Dopamine Receptor: qHTS | D(1A) dopamine receptor (Homo sapiens), P21728 | HEK293 T-REx D1 cells, calcium flux, agonist mode | AID 504660, 2011 | activation, % at 2 µM | 1% of 360,000 active; in the data active = activation above about 30%; also: 0% is about no effect
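Tetracycline-induced HEK293 TREx D1 cells, force-coupled to calcium signalling, were dye-loaded with a no-wash calcium kit. Compound was pin-added after a 10 s baseline. Fluorescence was read kinetically at 1 cycle/s for 180 s, with calcium rises flagged as agonism.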
D1 potentiator: Potentiators of Human D1 Dopamine Receptor: qHTS; D(1A) dopamine receptor (Homo sapiens), P21728; HEK293 TREx D1 cells, calcium flux, dopamine EC20 potentiation; potentiation, % at 10 µM; 0.036% of 360,000 active; in the data active = potentiation above about 30%; also: 0% is about no effect
DRD3 antagonist: qHTS of D3 Dopamine Receptor Antagonist: qHTS; AID 652054, 2013; 2.5% of 360,000 active; D3R cells, DiscoveRx beta-arrestin luminescence, antagonist mode; active compounds read low; max response, negative = inhibition, %; in the data active = max response below about -50%; inconclusive = no clear call, values can overlap the other calls; also: % is scaled to controls: 0 for no effect and ±100 for the full control effect
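Cells plated overnight at 1500 cells/well, then exposed to library compounds with dopamine controls for 90 minutes at 37 degrees C. DiscoveRx reagent added for 30–60 minutes at room temperature; luminescence read, quantitative HTS format.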
Active calls of the source: *; u = inconclusive; x = not tested or not shown; ! = not confirmed by another sample.

SMILES	D3 ag	D1 antagonist	D1 agonist	D1 potentiator	DRD3 antagonist
CCCCN1C2CCCC1CC(NC(=O)C1CCCCC1)C2 (stereo unspecified)	-6	-55*	1	-3	4
O=C(CCc1c[nH]c2ccccc12)N1CCCC1	5	-5	7	-2	-1
CC(=O)N1CCN(C(=O)c2[nH]c(C(F)(F)F)nc2-c2ccccc2)CC1	9	x	x	x	12
Cc1cccc(OCCSc2nnc(-c3cccs3)o2)c1	-23	-18	44*	1	x
Cc1cc(C)cc(-n2nnc(-c3nc(-c4ccccc4F)no3)c2C)c1	9	-1	1	-2	x
CCOC(=O)c1c(NC(C)=O)c2c3c(sc2n1Cc1nc(-c2cccc(C)c2)oc1C)CCCC3	-2	-3	0	2	x
Cc1cccc(/C(N)=N/OC(=O)COc2ccc(Cl)c(C)c2)c1	1	2	17	2	7
CN(C)CCC=C1c2ccccc2C=Cc2ccccc21	-95	-100*	13	-5	-120*
O=C(CSc1n[nH]c(=O)n1C1CC1)c1ccc2c(c1)OCCO2	5	-1	13	-2	25
CC(NC(=O)C1CCCN(S(=O)(=O)c2cccs2)C1)c1ccccc1 (stereo unspecified)	-5	-26	30*	-1	4
COc1ccc(N2CCN(C(CNC(=O)C(=O)NCCCN(C)C)c3cccnc3)CC2)cc1 (stereo unspecified)	4	-35*	1	-2	x
O=C(CN1CCN(Cc2ccc(Cl)cc2)C1=O)NCCCN1CCN(c2ccc(F)cc2)CC1	-48	-10	4	-3	-66*
O=c1c(Br)c(Br)cnn1-c1ccccc1	-11	-13	2	-3	-72*
CCSc1nsc(NC(=O)Nc2cccc(F)c2)n1	7	-44*	42*	-7	-17
Cc1ccc2c(=O)cc(C(=O)Nc3ccc(S(=O)(=O)N(C)Cc4ccccc4)cc3)oc2c1C	-9	-18	3	-2	x
CCOC(=O)C1CCN(CCC(=O)Nc2cccc(Cl)c2)CC1	-5	10	13	3	-56*
CN(C)CCCN1c2ccccc2C(C)(C)c2ccccc21	-19	x	x	x	x
Brc1ccc2[nH]ncc2c1	1	-32*	2	-6	-7
N#Cc1ccc(-c2ccco2)nc1SCc1ccccc1	-3	-93*	1	-12	3
COc1ccc(NC(=S)N2CCC(Cc3ccccc3)CC2)cc1OC	-5	-53*	3	-11	-13
O=C(O)c1ccc(Sc2nnnn2-c2ccccc2)c([N+](=O)[O-])c1	1	4	1	1	-64*
COc1cc(NC(=O)CCn2cnc3ccccc3c2=O)cc(OC)c1	-9	2	0	-3	x
CCc1cccc(NC(=O)CSc2n[nH]c(-c3ccccc3Cl)n2)c1	-2	-10	4	-1	x
CC(C)c1cc(N2CCN(C(=O)c3ccco3)CC2)n2c(nc3ccccc32)c1C#N	-3	-33*	0	-3	8
Cc1ccccc1C(=O)Oc1cc(-c2ccc3c(c2)OCO3)cc(=O)c2c(C)oc(C)c12	6	-3	0	-2	x
SMILES	D3 ag	D1 antagonist	D1 agonist	D1 potentiator	DRD3 antagonist
CCCCOc1ccc(C(=O)NCc2nnnn2-c2ccc(C)c(C)c2)cc1	6	-20	3	0	x
Cc1ccc(-c2nc(SCC(=O)Nc3cc(S(=O)(=O)N4CCCCC4)ccc3Cl)n[nH]2)cc1	6	-35*	4	-4	9
O=C1CCCN1CCCNCC(O)c1ccccc1 (stereo unspecified)	-5	-9	4	-5	-9
O=c1oc2c(F)cc(F)cc2cc1S(=O)(=O)c1ccc(F)cc1	-3	6	69*	-1	x
CN1c2ccc(Cl)cc2-c2nc(SCC(=O)NCc3ccccc3)ncc2S1(=O)=O	-14	-1	4	1	x
CCN(c1ccccc1)S(=O)(=O)c1cc(C(=O)Nc2ccc(Br)cc2)ccc1F	-1	-37*!	7	-3	u
O=C(NCCCN1CCCC1=O)c1cccc(S(=O)(=O)N2CCN(c3ccccc3)CC2)c1	4	-44*	1	-4	1
O=C(c1cc2c(s1)-c1ccccc1OC2)N1CCN(c2ccc(F)cc2)CC1	-8	4	2	-1	x
CC(C)Oc1ccc(OCCCN2CCCCCC2)cc1	-7	14	-2	-8	-84*
N#Cc1ccc(OCCOCCNC2CCCC2)cc1	-12	-4	2	-8	-50*
Cc1nn(-c2ccccc2)c2nc(C3CC3)cc(C(=O)Nc3cccc(F)c3)c12	5	-6	7	-3	x
Cc1ccc(SCc2nnc(NC(=O)c3ccccc3)s2)cc1	-2	-42*	2	-7	-9
CCOC(=O)c1cnc(-n2nc(C)cc2C)nc1NCc1ccccc1	-4	8	24	-5	-20
Cc1cc(C)n(-c2ccc(N3CCOCC3)nn2)n1	5	1	5	1	-11
CC(C)Cc1[nH]c(=O)c(C#N)c2c1COC(C)(C)C2	1	-33*	1	-5	5
CCOc1cc(-c2ccc(OC(=O)c3ccc(C)cc3)c(OC)c2)cc(=O)c2c(C)oc(C)c12	-15	17	7	1	x
Cn1c(NC(=O)c2cc(-c3ccc4c(c3)OCO4)nc3ccccc23)cc(=O)n(C)c1=O	-5	-31*	3	1	u
Cc1cn2c(=O)cc(COC(=O)COc3ccc(F)cc3)nc2s1	2	-18	5	-5	x
O=C(Cc1ccc(-n2cccc2)cc1)NCc1cccs1	-9	-34*	1	-9	45
CN(C)CCCNC(=O)c1ccc(-c2nc(-c3ccc(Cl)cc3)cs2)cc1	-3	-59*	13	-13	-8
COc1ccc(O)c(/C=N/Nc2nc(Nc3ccccc3)nc(-n3nc(C)cc3C)n2)c1	-39	-11	1	-7	-117*
CCN(CC)CCNC(=O)C(=O)NCC(c1cccnc1)N1CCN(c2ccccc2)CC1 (stereo unspecified)	8	-10	2	0	x
CCOC(=O)c1ccc(NC(=O)CSc2nccn2-c2ccc(OCC)cc2)cc1	3	-19	6	-3	x
CCCCNc1c(-c2ccc(OC)c(Sc3ccc(OC)cc3)c2)nc2ccccn12	-2	31	2	2	-16
CCOc1ccc(NC(=O)CCn2c(=O)c3cccn3c3cccnc32)cc1	1	8	0	-4	x
C=CCN(CC=C)C(=O)c1ccc(OC2CCN(C(C)=O)CC2)c(OC)c1	-2	-42*	4	3	11
COc1cc(C)c(Cl)cc1S(=O)(=O)N1CCCC1	4	-34*	1	-7	4
